Results reported in PubChem BioAssay.
Active and inactive are the calls of the source.

Key:
[1] = small molecules captured by biotinylated probe aFSTL3 – biochemical, small-molecule microarray, fluorescence 635/667, stem cell growth factor project, primary screen (AID 1064); conditions: higher = more signal;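 further: measures binding of the biotinylated anti-FSTL3 antibody to printed compounds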
[2] = binders from COS7 lysate, DM2A8 probe, primary screen, torsin A project, cell lysate, small-molecule microarray, fluorescence 635/667 (AID 1065); conditions: higher = more signal, COS7 lysate expressing mutant human TOR1A
[3] = small molecules captured by biotinylated probe aFGF2 – biochemical, small-molecule microarray, fluorescence 635/667, stem cell growth factor project, primary screen (AID 1067); conditions: higher = more signal;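 further: measures binding of biotinylated aFGF2 protein to printed compounds on slides; z-score merges feature fluorescence and signal-to-noise across triplicate slides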
[4] = small molecules captured by biotinylated probe aFGF10 – biochemical, small-molecule microarray, fluorescence 635/667, stem cell growth factor project, primary screen (AID 1071); conditions: higher = more signal;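 further: score merges 667 nm spot intensity and signal to noise from triplicate slides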
[5] = molecular target: Neurogenic locus notch homolog protein 2 (Homo sapiens) (UniProt Q04721); assay: small molecules binding Notch2 protein – biochemical, small-molecule microarray, 635 nm fluorescence, stem cell growth factors, primary screen (AID 1073); conditions: higher = more signal
[6] = molecular target: Pro-neuregulin-1, membrane-bound isoform (Homo sapiens) (UniProt Q02297); assay: small molecules binding neuregulin-1 protein – biochemical, small-molecule microarray, fluorescence 635/667, psychiatric disease protein project, primary screen (AID 1075); conditions: NRG1 binding, 635 nm fluorescence, higher = more signal;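 further: score combines 667 nm spot fluorescence with signal to noise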
Chain of Pro-neuregulin-1, membrane-bound isoform (Homo sapiens) (Q02297 whole entry, looked up, the tested form may be a part, canonical isoform): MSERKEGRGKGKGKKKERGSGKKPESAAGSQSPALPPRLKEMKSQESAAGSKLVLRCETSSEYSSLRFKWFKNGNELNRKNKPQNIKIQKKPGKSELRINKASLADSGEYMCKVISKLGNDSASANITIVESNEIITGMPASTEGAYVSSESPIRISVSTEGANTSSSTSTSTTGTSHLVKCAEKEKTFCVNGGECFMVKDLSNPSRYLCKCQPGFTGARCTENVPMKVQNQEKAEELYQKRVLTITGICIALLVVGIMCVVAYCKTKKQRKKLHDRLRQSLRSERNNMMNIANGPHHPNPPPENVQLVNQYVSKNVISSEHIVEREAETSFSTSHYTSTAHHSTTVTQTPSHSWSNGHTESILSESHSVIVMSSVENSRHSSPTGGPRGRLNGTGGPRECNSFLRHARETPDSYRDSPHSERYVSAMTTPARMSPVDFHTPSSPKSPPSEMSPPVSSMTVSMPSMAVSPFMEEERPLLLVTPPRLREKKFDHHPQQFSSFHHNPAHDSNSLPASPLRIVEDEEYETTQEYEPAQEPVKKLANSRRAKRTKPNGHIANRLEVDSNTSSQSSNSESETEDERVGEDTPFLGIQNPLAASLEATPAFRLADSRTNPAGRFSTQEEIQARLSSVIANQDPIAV

[7] = tested on: Neuregulin-1 EGF-like domain; assay: small molecules binding NRG1 EGF domain – biochemical, small-molecule microarray, 635 nm fluorescence, primary screen (AID 1081); conditions: higher = more signal;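 further: binding of the protein to compounds printed on small-molecule microarray slides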
[8] = FRG1 expression reporter modulators in myotubes – cell-based, C2C12 myotubes, firefly/Renilla luciferase, luminescence, FRG1 inhibition for FSHD, primary screen (AID 1084); conditions: FRG1 promoter luciferase, higher = more signal, called active from +8 up or from −8 down
[9] = small molecules captured by biotinylated probe aFST – biochemical, small-molecule microarray, fluorescence 635/667, stem cell growth factor project, primary screen (AID 1086); conditions: higher = more signal;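 further: score merges 667 nm fluorescence with signal-to-noise of each printed compound spot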
[10] = binders of probe aHhip on microarray, primary screen, stem cell growth factor project, biochemical, small-molecule microarray, fluorescence 635/667 (AID 1087); conditions: higher = more signal;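 further: score merges spot fluorescence at 667nm with spot signal to noise ratio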
[11] = tested on: PRMT1 (protein arginine N-methyltransferase 1); assay: small molecules binding arginine methyltransferase PRMT1 – biochemical, small-molecule microarray, 635 nm fluorescence, primary screen (AID 1088); conditions: higher = more signal;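 further: binding of Prmt1 protein to compounds spotted on small-molecule microarray slides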
[12] = growth effects on S. cerevisiae YJM789 – YJM789 clinical isolate, OD600, 24 h, basal, primary screen (AID 1089); conditions: higher = more signal, called active from +8 up or from −8 down;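 further: growth of clinical yeast isolate S. cerevisiae YJM 789 seeded 1000 cells per well; test concentration not given here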
[13] = S. pombe growth modifiers, basal conditions – strain 972, OD600, 24 h, no modulator, primary screen (AID 1090);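 further: basal condition with compound alone and no growth modifier present; test concentration not given here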; conditions: S. pombe 972 growth, higher = more signal, called active from +8 up or from −8 down
[14] = budding yeast growth modifiers under rapamycin – strain BY4716, OD600, 96 h, primary screen (AID 1091); further: test concentration not given here; conditions: S. cerevisiae BY4716 + rapamycin, higher = more signal, called active from +8 up or from −8 down
[15] = molecular target: Torsin-1A-interacting protein 2 (Homo sapiens) (UniProt Q8NFQ8); assay: small molecules binding lysate-expressed LULL1 – cell lysate, human LULL1 lysate, 635/667 nm fluorescence, primary screen (AID 1092); conditions: small-molecule microarray, hLULL1 lysate binding, 635 nm fluorescence; higher = more signal;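 further: probe is lysate of COS7 cells overexpressing human LULL1; score merges per-feature 667 nm fluorescence with signal-to-noise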
Chain of Torsin-1A-interacting protein 2 (Homo sapiens) (Q8NFQ8 whole entry, looked up): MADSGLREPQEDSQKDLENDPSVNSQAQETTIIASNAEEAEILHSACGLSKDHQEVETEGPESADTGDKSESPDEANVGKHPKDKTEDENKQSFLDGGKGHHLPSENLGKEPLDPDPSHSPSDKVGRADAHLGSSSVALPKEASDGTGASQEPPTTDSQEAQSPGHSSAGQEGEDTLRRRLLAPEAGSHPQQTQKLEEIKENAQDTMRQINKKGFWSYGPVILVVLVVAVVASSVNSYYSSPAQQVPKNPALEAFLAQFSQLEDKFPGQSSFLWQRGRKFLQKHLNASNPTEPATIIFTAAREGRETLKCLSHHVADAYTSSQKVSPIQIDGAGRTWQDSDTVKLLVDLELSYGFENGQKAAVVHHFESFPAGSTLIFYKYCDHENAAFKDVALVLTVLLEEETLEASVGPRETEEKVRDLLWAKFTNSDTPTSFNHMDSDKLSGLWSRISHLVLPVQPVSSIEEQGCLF

[16] = optical density change of DRC41 E. coli – strain DRC41, OD650, 24 h, E. coli filamentation project, primary screen (AID 1093);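 further: MC1000 strain lacking acrAB efflux and sulA so SOS filamentation is blocked; test concentration not given here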; conditions: E. coli DRC41 growth, higher = more signal, called active from +8 up or from −8 down
[17] = probe aLefty2 binding to arrayed compounds – biochemical, biotinylated probe, 635/667 nm fluorescence, primary screen (AID 1094); conditions: small-molecule microarray, higher = more signal;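 further: score merges spot fluorescence near 667 nm with spot signal-to-noise ratio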
[18] = tested on: Noggin (protein binding on small-molecule microarray); assay: small molecules binding Noggin protein – biochemical, 635/667 nm fluorescence, primary screen (AID 1095); conditions: 635 nm fluorescence, higher = more signal;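 further: score merges 667 nm feature fluorescence with signal to noise over triplicate slides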
[19] = molecular target: Neurogenic locus notch homolog protein 3 (Homo sapiens) (UniProt Q9UM47); assay: small molecules binding NOTCH3 protein – biochemical, 635/667 nm fluorescence, primary screen (AID 1096); conditions: small-molecule microarray, 635 nm fluorescence, higher = more signal
Chain of Neurogenic locus notch homolog protein 3 (Homo sapiens) (Q9UM47 whole entry, looked up): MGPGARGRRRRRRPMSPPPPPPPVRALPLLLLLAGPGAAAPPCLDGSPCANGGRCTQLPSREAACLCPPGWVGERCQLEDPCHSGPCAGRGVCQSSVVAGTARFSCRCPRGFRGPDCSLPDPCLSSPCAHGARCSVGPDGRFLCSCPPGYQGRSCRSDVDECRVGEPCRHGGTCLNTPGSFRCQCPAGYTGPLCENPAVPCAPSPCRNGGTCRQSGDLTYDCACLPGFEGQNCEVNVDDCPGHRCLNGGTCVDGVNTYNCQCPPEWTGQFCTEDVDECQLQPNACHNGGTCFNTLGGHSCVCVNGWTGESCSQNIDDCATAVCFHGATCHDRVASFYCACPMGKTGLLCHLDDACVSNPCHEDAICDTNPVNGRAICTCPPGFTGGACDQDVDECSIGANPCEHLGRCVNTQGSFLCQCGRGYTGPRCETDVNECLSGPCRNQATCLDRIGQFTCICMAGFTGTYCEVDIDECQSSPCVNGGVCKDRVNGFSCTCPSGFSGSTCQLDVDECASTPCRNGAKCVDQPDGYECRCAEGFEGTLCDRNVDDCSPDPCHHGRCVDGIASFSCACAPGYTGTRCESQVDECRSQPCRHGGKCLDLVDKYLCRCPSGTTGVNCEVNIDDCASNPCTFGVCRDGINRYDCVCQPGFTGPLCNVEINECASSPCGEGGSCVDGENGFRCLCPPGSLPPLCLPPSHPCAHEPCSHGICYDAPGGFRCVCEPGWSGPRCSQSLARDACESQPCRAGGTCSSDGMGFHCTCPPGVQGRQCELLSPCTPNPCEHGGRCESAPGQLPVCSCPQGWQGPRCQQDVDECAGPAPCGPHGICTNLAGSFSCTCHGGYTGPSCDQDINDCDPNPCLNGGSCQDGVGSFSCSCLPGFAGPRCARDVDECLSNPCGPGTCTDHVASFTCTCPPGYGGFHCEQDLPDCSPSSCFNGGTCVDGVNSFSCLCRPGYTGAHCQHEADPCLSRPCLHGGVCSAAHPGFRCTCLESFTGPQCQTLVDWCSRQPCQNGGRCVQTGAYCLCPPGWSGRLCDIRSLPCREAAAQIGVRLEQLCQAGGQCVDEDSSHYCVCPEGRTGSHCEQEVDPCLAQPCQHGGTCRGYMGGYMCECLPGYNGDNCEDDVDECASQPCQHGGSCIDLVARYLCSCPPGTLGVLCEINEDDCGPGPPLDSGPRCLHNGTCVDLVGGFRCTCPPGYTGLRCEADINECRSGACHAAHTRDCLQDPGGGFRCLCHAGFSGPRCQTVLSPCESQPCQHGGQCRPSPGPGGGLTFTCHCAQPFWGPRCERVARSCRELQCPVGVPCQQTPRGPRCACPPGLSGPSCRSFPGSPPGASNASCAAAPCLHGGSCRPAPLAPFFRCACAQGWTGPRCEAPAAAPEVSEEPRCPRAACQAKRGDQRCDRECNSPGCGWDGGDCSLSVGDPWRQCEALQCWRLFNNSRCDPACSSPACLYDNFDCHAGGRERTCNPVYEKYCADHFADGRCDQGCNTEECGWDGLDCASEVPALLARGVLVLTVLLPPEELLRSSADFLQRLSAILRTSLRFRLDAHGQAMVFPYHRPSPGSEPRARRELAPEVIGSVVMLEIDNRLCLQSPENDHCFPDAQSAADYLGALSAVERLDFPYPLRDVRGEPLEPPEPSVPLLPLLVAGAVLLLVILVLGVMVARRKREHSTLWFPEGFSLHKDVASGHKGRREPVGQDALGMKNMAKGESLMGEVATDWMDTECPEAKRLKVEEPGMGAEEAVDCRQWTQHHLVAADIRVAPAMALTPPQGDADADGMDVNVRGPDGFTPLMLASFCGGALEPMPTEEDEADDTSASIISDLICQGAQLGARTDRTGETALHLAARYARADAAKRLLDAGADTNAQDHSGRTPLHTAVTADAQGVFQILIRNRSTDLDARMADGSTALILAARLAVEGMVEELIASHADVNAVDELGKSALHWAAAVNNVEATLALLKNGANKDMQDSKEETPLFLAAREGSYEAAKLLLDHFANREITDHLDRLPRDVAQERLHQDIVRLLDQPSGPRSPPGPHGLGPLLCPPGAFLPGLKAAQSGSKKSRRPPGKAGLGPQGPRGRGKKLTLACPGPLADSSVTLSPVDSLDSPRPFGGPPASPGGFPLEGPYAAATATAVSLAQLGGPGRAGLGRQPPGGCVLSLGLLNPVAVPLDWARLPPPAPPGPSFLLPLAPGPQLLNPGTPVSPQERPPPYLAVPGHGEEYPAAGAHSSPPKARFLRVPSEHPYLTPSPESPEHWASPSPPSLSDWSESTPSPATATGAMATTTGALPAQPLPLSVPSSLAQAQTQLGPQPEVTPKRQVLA

[20] = probe aEGFR binding to arrayed compounds – biochemical, biotinylated probe, 635/667 nm fluorescence, primary screen (AID 1097); conditions: small-molecule microarray, higher = more signal;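 further: probe is a biotinylated anti-EGFR antibody binding compounds printed on slides; score combines fluorescence near 667 nm and signal to noise of each spot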

| Structure (SMILES) | composite z-score [1] | composite z-score [2] | composite z-score [3] | composite z-score [4] | composite z-score [5] | composite z-score [6] | composite z-score [7] | z-score [8] | composite z-score [9] | composite z-score [10] | composite z-score [11] | z-score [12] | z-score [13] | z-score [14] | composite z-score [15] | z-score [16] | composite z-score [17] | composite z-score [18] | composite z-score [19] | composite z-score [20] |
| --- | --- | --- | --- | --- | --- | --- | --- | --- | --- | --- | --- | --- | --- | --- | --- | --- | --- | --- | --- | --- |
| COC(=O)C(CC#Cc1ccc2c(c1)[C@]1(C(=O)N2)[C@H](C(=O)N2CCCCCCC2)[C@H]2C(=O)O[C@H](c3ccccc3)[C@H](c3ccccc3)N2[C@@H]1c1ccc(O)cc1)C(=O)OC | 0.565 | -1.17 | -0.167 | -0.542 | -1.07 | -0.712 | -0.466 | 1.65 (inactive) | -0.137 | -0.306 | -1.19 | -0.428 (inactive) | 0.0597 (inactive) | 0.702 (inactive) | -0.573 | 0.904 (inactive) | -0.294 | -0.805 | -0.909 | -0.221 |
| [N-]=[N+]=NCc1ccccc1[C@H]1OC(c2ccc(OCCCO)cc2)=N[C@@]1(Cc1ccccc1N=[N+]=[N-])C(=O)NCc1ccccc1 | 0.817 | 0.155 | 0.0308 | 0.622 | 1.28 | 0.408 | 0.807 | -1.35 (inactive) | 0.939 | 0.0595 | 1.4 | 0.0182 (inactive) | 1.98 (inactive) | 11.8 (active) | 2.69 | 0.0275 (inactive) | 0.232 | 0.159 | 0.867 | 0.223 |
| O=C1C[C@@](C(=O)NCCN2CCOCC2)(c2ccc([N+](=O)[O-])cc2)[C@@H](c2ccc(CO)cc2)N1C1CCCCC1 | 0.224 | 0.657 | 0.11 | 0.26 | 0.576 | 0.548 | 1.25 | 0.292 (inactive) | 0.133 | 0.0053 | 1.55 | 0.406 (inactive) | -0.824 (inactive) | -0.468 (inactive) | 3.07 | 1.48 (inactive) | 0.138 | 0.515 | 1.12 | 0.23 |
| O=C1O[C@H](c2ccccc2)[C@H](c2ccccc2)N2[C@H]1[C@@H](C(=O)Nc1nc3ccccc3s1)[C@]1(C(=O)Nc3ccc(C#CC4=CCCCC4)cc31)[C@H]2c1ccccc1OCCO | -0.572 | 0.255 | 0.0075 | 0.552 | 1.16 | 1.59 | 1.06 | 0.59 (inactive) | 0.459 | -0.0726 | 1.56 | 2.17 (inactive) | 1.82 (inactive) | 4.5 (inactive) | 2.35 | -0.0227 (inactive) | -0.0778 | 1.53 | 1.1 | 0.0564 |
| C=CCC(OC(C)=O)[C@@H]1[C@@H](N(Cc2cccc3ccccc23)C(=O)c2ccc(C)cc2)c2cc(OCCCO)ccc2N1C(=O)c1ccc(-c2ccccc2)cc1 (stereo not given in full) | 0.115 | 0.529 | -0.0753 | 0.255 | -0.169 | 0.0808 | -0.173 | -2.1 (inactive) | 0.159 | -0.335 | 0.578 | -2.24 (inactive) | 0.167 (inactive) | -0.347 (inactive) | 0.298 | 1.29 (inactive) | -0.11 | 0.314 | 0.387 | -0.0967 |
| CO[C@H]1COC(=O)[C@H](CCSC)NC(=O)CC=C[C@@H](C)COC(=O)[C@@H](OCc2ccccc2)C=C[C@@H]1C | -0.929 | 2.45 | -0.294 | -0.226 | -0.206 | -0.37 | 0.782 | -0.592 (inactive) | -0.327 | -0.0047 | 1.13 | 0.891 (inactive) | 0.353 (inactive) | 0.97 (inactive) | -0.84 | 0.109 (inactive) | -0.222 | 1.93 | 0.13 | -0.0131 |
| O=C1C2C=CC(C(O)C#Cc3ccccc3)N(Nc3ccccc3)C2C(=O)N1c1ccccc1 (stereo not given) | 0.532 | -0.17 | -0.0316 | 0.208 | 1.46 | 1.74 | 1.24 | 0.818 (inactive) | 0.246 | -0.226 | 0.398 | 0.132 (inactive) | -0.0141 (inactive) | 0.104 (inactive) | 2.95 | -0.389 (inactive) | 0.217 | -0.418 | 0.314 | -0.108 |
| COc1cc2c(cc1OC)CN(C(=O)[C@H]1[C@@H]3C(=O)O[C@@H](c4ccccc4)[C@@H](c4ccccc4)N3[C@@H](c3ccc(O)cc3)[C@]13C(=O)Nc1ccc(C#CC4(O)CCCCCC4)cc13)CC2 | 1.75 | 0.457 | 0.567 | 1.12 | 0.685 | 2.26 | 1.33 | -0.21 (inactive) | 2.53 | 2.29 | 1.41 | 0.377 (inactive) | 0.0581 (inactive) | 0.695 (inactive) | 3.75 | 0.206 (inactive) | 0.675 | 1.72 | 0.991 | 0.221 |
| NC(=O)NCC#Cc1ccc2c(c1)[C@]1(C(=O)N2)[C@H](C(=O)N2CCCCCCC2)[C@H]2C(=O)O[C@H](c3ccccc3)[C@H](c3ccccc3)N2[C@@H]1c1ccccc1OCCO | 3.86 | 2.03 | 0.876 | 0.921 | 1.43 | 1.92 | 0.589 | 0.423 (inactive) | 3.38 | 0.526 | 1.54 | 0.305 (inactive) | -3.26 (inactive) | 1 (inactive) | 4.33 | 1.82 (inactive) | 1.65 | 1.36 | 1.05 | 1.3 |
| C=CCOC(=O)[C@@H]1[C@H]2C(=O)O[C@H](c3ccccc3)[C@H](c3ccccc3)N2[C@H](c2ccc(OCCOC(=O)[C@H]3C[C@H]4C(=O)N5CCC[C@H]5C(=O)N4[C@H]3c3ccc(O)cc3)cc2)[C@@]12C(=O)Nc1ccccc12 | -0.536 | 0.774 | -0.0169 | 0.691 | 0.742 | 0.968 | 1.3 | -0.619 (inactive) | -0.0007 | -0.0994 | 1.51 | -0.0259 (inactive) | -0.766 (inactive) | 2.42 (inactive) | 1.44 | 2.52 (inactive) | 0.239 | 0.684 | 0.695 | 0.0459 |
